Test results from the supplement of paper PMC7411054.
Where a name gives a salt, the structure may show the parent alone.

What was measured:
Assay in all cases: lowest phenotypically active concentration; higher = less potent
Details in all cases: treatment time: 24 h
A549-CANX-COX4 = tested on: A549-CANX-COX4
Procedure, shortened: (§1)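 Live-cell features were measured per well and normalised to solvent control wells after fifteen gene-edited A549, HepG2 and WPMY1 reporter lines had been treated for 24 h at 0.3, 1, 3 or 9 µM in four wells each. A condition was deviating when ≥3 of 4 wells sat beyond the 95th percentile of control Euclidean distances. It was reproducible when the median replicate Pearson correlation exceeded the 95th percentile of non-replicates. Phenotypic activity demanded both.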

HepG2-ACTB-RAB5A = tested on: HepG2-ACTB-RAB5A
Procedure, shortened: as §1

HepG2-CANX-COX4 = tested on: HepG2-CANX-COX4
Procedure, shortened: as §1

HepG2-GM130-SQSTM1 = tested on: HepG2-GM130-SQSTM1
Procedure, shortened: as §1

HepG2-TUBA1B-RELA = tested on: HepG2-TUBA1B-RELA
Procedure, shortened: as §1

WPMY1-ACTB-RAB5A = tested on: WPMY1-ACTB-RAB5A
Procedure, shortened: as §1

WPMY1-CANX-COX4 = tested on: WPMY1-CANX-COX4
Procedure, shortened: as §1

WPMY1-GM130-SQSTM1 = tested on: WPMY1-GM130-SQSTM1
Procedure, shortened: as §1

WPMY1-TP53BP1-CLTA = tested on: WPMY1-TP53BP1-CLTA
Procedure, shortened: as §1

WPMY1-TUBA1B-RELA = tested on: WPMY1-TUBA1B-RELA
Procedure, shortened: as §1

Measured: lowest phenotypically active concentration

CN1C[C@H](C(=O)N[C@]2(C)O[C@@]3(O)[C@@H]4CCCN4C(=O)[C@H](Cc4ccccc4)N3C2=O)C=C2c3cccc4[nH]cc(c34)C[C@H]21 [ergotamine]
9 µM: HepG2-ACTB-RAB5A | HepG2-TUBA1B-RELA
3 µM: all other assays above

Cc1sc2c(c1C)C(c1ccc(Cl)cc1)=N[C@@H](CC(N)=O)c1nnc(C)n1-2
≤ 0.3 µM: all assays above

C[C@@]1(CO)[C@H](O)CC[C@@]2(C)[C@H]1CC[C@H]1C[C@@H]3C[C@@]12CC[C@]3(O)CO [Aphidicolin]
1 µM: WPMY1-TP53BP1-CLTA
≤ 0.3 µM: all other assays above

COC[C@H]1OC(=O)c2coc3c2[C@@]1(C)C1=C(C3=O)[C@@H]2CCC(=O)[C@@]2(C)C[C@H]1OC(C)=O [wortmannin]
9 µM: A549-CANX-COX4

C[C@H]1O[C@@H](O[C@H]2[C@@H](O)C[C@H](O[C@H]3[C@@H](O)C[C@H](O[C@H]4CC[C@@]5(C)[C@H](CC[C@@H]6[C@@H]5CC[C@]5(C)[C@@H](C7=CC(=O)OC7)[C@@H](O)C[C@]65O)C4)O[C@@H]3C)O[C@@H]2C)C[C@H](O)[C@@H]1O [Gitoxin]
1 µM: HepG2-GM130-SQSTM1 | WPMY1-GM130-SQSTM1
≤ 0.3 µM: all other assays above

CCCCCC[C@H]1C(=O)O[C@H](C)[C@H](NC(=O)c2cccc(NC=O)c2O)C(=O)O[C@@H](C)[C@@H]1OC(=O)CC(C)C [antimycin a]
1 µM: WPMY1-GM130-SQSTM1
≤ 0.3 µM: all other assays above

COc1cc([C@@H]2c3cc4c(cc3[C@H](O)[C@H]3COC(=O)[C@H]23)OCO4)cc(OC)c1OC [Podophyllotoxin]
≤ 0.3 µM: all assays above

CC(C)(C)c1cc(C=C(C#N)C#N)cc(C(C)(C)C)c1O [Malonoben]
1 µM: all assays above

C=C1[C@@H](O)C2C=CC[C@H](C)C(=O)[C@](C)(O)C=C[C@@H](OC(C)=O)[C@]23C(=O)N[C@H](Cc2ccccc2)[C@@H]3[C@@H]1C (stereo partly specified) [Cytochalasin D]
≤ 0.3 µM: all assays above

COc1ccc(CCN2CCC(Nc3nc4ccccc4n3Cc3ccc(F)cc3)CC2)cc1 [astemizole]
9 µM: A549-CANX-COX4 | WPMY1-TP53BP1-CLTA
1 µM: HepG2-TUBA1B-RELA
3 µM: all other assays above

COc1cc2c(c(OC)c1OC)-c1ccc(OC)c(=O)cc1[C@@H](NC(C)=O)CC2 [colchicine]
≤ 0.3 µM: all assays above

CCn1cnc2c(Nc3cccc(Cl)c3)nc(N[C@H]3CCCC[C@H]3N)nc21
3 µM: A549-CANX-COX4 | WPMY1-ACTB-RAB5A
1 µM: all other assays above

C[C@]12CC[C@H](O)C[C@H]1CC[C@@H]1[C@@H]2C[C@@H](O)[C@]2(C)[C@@H](C3=CC(=O)OC3)CC[C@]12O [Digoxigenin]
3 µM: HepG2-CANX-COX4 | HepG2-GM130-SQSTM1 | WPMY1-GM130-SQSTM1
1 µM: all other assays above

COc1cc2c(c(OC)c1OC)-c1ccc(O)c(=O)cc1[C@@H](N)CC2 [Trimethylcolchicinic acid]
9 µM: A549-CANX-COX4 | HepG2-CANX-COX4 | HepG2-TUBA1B-RELA

CC(C)[C@@]1(NC(=O)[C@@H]2C[C@@H]3c4cccc5[nH]cc(c45)C[C@H]3N(C)C2)O[C@@]2(O)[C@@H]3CCCN3C(=O)[C@H](Cc3ccccc3)N2C1=O [Dihydroergocristine mesylate]
3 µM: HepG2-ACTB-RAB5A | HepG2-GM130-SQSTM1 | HepG2-TUBA1B-RELA
9 µM: all other assays above

O=C(Nc1ccncc1)C(=O)c1cn(Cc2ccc(Cl)cc2)c2ccccc12 [Indibulin]
1 µM: HepG2-ACTB-RAB5A | HepG2-TUBA1B-RELA
3 µM: WPMY1-CANX-COX4
not listed: A549-CANX-COX4
≤ 0.3 µM: all other assays above

N#CC(C#N)=NNc1ccc(OC(F)(F)F)cc1
3 µM: WPMY1-ACTB-RAB5A | WPMY1-CANX-COX4 | WPMY1-TP53BP1-CLTA
9 µM: all other assays above

CCN1CCN(C(=O)Cc2ccc(Nc3ncc(F)c(Nc4ccc(C(=O)Nc5ccccc5Cl)cc4)n3)cc2)CC1
≤ 0.3 µM: HepG2-TUBA1B-RELA
not listed: WPMY1-CANX-COX4 | WPMY1-GM130-SQSTM1
1 µM: all other assays above

O=C1NC(=O)c2c1c1c3ccccc3n3c1c1c2c2ccccc2n1C1CCC3O1
3 µM: WPMY1-ACTB-RAB5A
9 µM: WPMY1-CANX-COX4 | WPMY1-TP53BP1-CLTA
≤ 0.3 µM: WPMY1-GM130-SQSTM1

CC[C@@H]1C=CC=CC[C@H](C)[C@@H](O)[C@](C)(O)C(=O)[C@H](C)[C@@H](O)[C@H](C)C(=O)[C@H](C)[C@@H](O)[C@H](C)C=CC(=O)O[C@H]2[C@@H](C)[C@@H](CC1)O[C@@]1(CC[C@@H](C)[C@@H](C[C@H](C)O)O1)[C@@H]2C [Oligomycin A]
1 µM: WPMY1-CANX-COX4
≤ 0.3 µM: A549-CANX-COX4 | HepG2-ACTB-RAB5A | HepG2-CANX-COX4 | HepG2-GM130-SQSTM1 | HepG2-TUBA1B-RELA

COc1ccc(N(C(=O)Oc2c(C)cccc2C)c2ccnc(Nc3ccc(N4CCN(C)CC4)cc3)n2)c(OC)c1
1 µM: HepG2-CANX-COX4 | WPMY1-ACTB-RAB5A
3 µM: A549-CANX-COX4 | HepG2-GM130-SQSTM1 | WPMY1-TP53BP1-CLTA
≤ 0.3 µM: HepG2-ACTB-RAB5A | HepG2-TUBA1B-RELA

COc1ccc2c(c1)/C(=C/c1c[nH]cn1)C(=O)N2
3 µM: WPMY1-ACTB-RAB5A
≤ 0.3 µM: HepG2-GM130-SQSTM1
1 µM: all other assays above

C[C@@H]1CC[C@H]2[C@@H](C)C(=O)O[C@@H]3O[C@@]4(C)CC[C@@H]1[C@]32OO4 [Artemisinin]
3 µM: HepG2-ACTB-RAB5A | HepG2-GM130-SQSTM1
1 µM: WPMY1-TP53BP1-CLTA
not listed: A549-CANX-COX4 | HepG2-CANX-COX4
≤ 0.3 µM: all other assays above
